# Measured values reported in the supplement of paper PMC8728848.
# This excerpt belongs to a sample that is enriched for the strongest signals.
# B1: LlpB (Pseudomonas fluorescens) (protein)
# chain: MGSSHHHHHHSSGLVPRGSHMASSGFRIILFNSANNGTAILPPRNCLVAGQYLESPSKRYKLILEADGNLRLYDNGVPIWVADSSVPYTYVDNRPNTNLVTCFYMQGSAFLVDRVGSRTWATIGDWIDGAADRAYLQVQDDGNVVVVDGVPRWARFGFTPAALPNRGVFYPDHGTGPLPSFPVWSWTF
# Columns and labels:
# Assay in all cases: glycan array binding signal (z-score within array); higher = stronger binding
# Details in all cases: glycan notation: IUPAC condensed, linker removed
# [1] = molecular target: GlcNAc(b1-3)Man
# Summary of the method: (§1)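 The binding signal is a Z-score computed within each array and averaged over linkers. Arrays of the same protein sequence at different concentrations or buffers were also averaged together. Data originate from 3228 arrays in the Consortium for Functional Glycomics database, kept only where the protein sequence was available.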
# [2] = molecular target: GlcNAc(b1-3)[GlcNAc(b1-6)]Gal(b1-4)GlcNAc
# Summary of the method: as §1
# [3] = molecular target: Kdn(a2-3)Gal(b1-4)Glc
# Summary of the method: as §1
# [4] = molecular target: MurNAc(b1-4)GlcNAc
# Summary of the method: as §1
# [5] = molecular target: Neu5Ac(a2-3)Gal(b1-3)GalNAc(b1-4)[Neu5Ac(a2-3)]Gal(b1-4)Glc
# Summary of the method: as §1
# [6] = molecular target: Neu5Ac(a2-3)Gal(b1-3)GalNAc(b1-4)[Neu5Ac(a2-8)Neu5Ac(a2-3)]Gal(b1-4)Glc
# Summary of the method: as §1
# [7] = molecular target: Neu5Ac(a2-3)Gal(b1-3)GlcNAc(b1-2)Man
# Summary of the method: as §1
# [8] = molecular target: Neu5Ac(a2-3)Gal(b1-3)[Fuc(a1-4)]GlcNAc
# Summary of the method: as §1
# [9] = molecular target: Neu5Ac(a2-3)Gal(b1-4)Glc
# Summary of the method: as §1
# [10] = molecular target: Neu5Ac(a2-3)Gal(b1-4)GlcNAc(b1-2)Man(a1-3)[Neu5Ac(a2-3)Gal(b1-4)GlcNAc(b1-2)Man(a1-6)]Man(b1-4)GlcNAc(b1-4)[Fuc(a1-6)]GlcNAc
# Summary of the method: as §1
# [11] = molecular target: Neu5Ac(a2-3)Gal(b1-4)GlcNAc(b1-2)[Neu5Ac(a2-3)Gal(b1-4)GlcNAc(b1-4)]Man(a1-3)[GlcNAc(b1-4)][Neu5Ac(a2-3)Gal(b1-4)GlcNAc(b1-2)[Neu5Ac(a2-3)Gal(b1-4)GlcNAc(b1-6)]Man(a1-6)]Man(b1-4)GlcNAc(b1-4)GlcNAc
# Summary of the method: as §1
# [12] = molecular target: Neu5Ac(a2-3)Gal(b1-4)GlcNAc(b1-2)[Neu5Ac(a2-3)Gal(b1-4)GlcNAc(b1-6)]Man(a1-6)[Neu5Ac(a2-3)Gal(b1-4)GlcNAc(b1-2)Man(a1-3)][GlcNAc(b1-4)]Man(b1-4)GlcNAc(b1-4)GlcNAc
# Summary of the method: as §1
# [13] = molecular target: Neu5Ac(a2-3)Gal(b1-4)GlcNAc(b1-3)Gal(b1-4)GlcNAc(b1-3)[Neu5Ac(a2-3)Gal(b1-4)GlcNAc(b1-3)Gal(b1-4)GlcNAc(b1-6)]GalNAc
# Summary of the method: as §1
# [14] = molecular target: Neu5Ac(a2-3)Gal(b1-4)GlcNAc(b1-3)GalNAc
# Summary of the method: as §1
# [15] = molecular target: Neu5Ac(a2-3)Gal(b1-4)GlcNAc(b1-3)[Neu5Ac(a2-3)Gal(b1-4)GlcNAc(b1-6)]GalNAc
# Summary of the method: as §1
# [16] = molecular target: Neu5Ac(a2-3)Gal(b1-4)[Fuc(a1-3)]GlcNAc(b1-3)GalNAc
# Summary of the method: as §1
# [17] = molecular target: Neu5Ac(a2-6)Gal(b1-4)GlcNAc(b1-2)Man(a1-3)[Man(a1-6)]Man(b1-4)GlcNAc(b1-4)GlcNAc
# Summary of the method: as §1
# [18] = molecular target: Neu5Ac(a2-6)Gal(b1-4)GlcNAc(b1-2)Man(a1-3)[Neu5Ac(a2-6)Gal(b1-4)GlcNAc(b1-2)Man(a1-6)]Man(b1-4)GlcNAc(b1-4)[Fuc(a1-6)]GlcNAc
# Summary of the method: as §1
# [19] = molecular target: Neu5Ac(a2-6)Gal(b1-4)GlcNAc(b1-3)Gal(b1-4)GlcNAc(b1-2)Man(a1-3)[Neu5Ac(a2-6)Gal(b1-4)GlcNAc(b1-3)Gal(b1-4)GlcNAc(b1-2)Man(a1-6)]GalNAc
# Summary of the method: as §1
# [20] = molecular target: Neu5Ac(a2-6)Gal(b1-4)GlcNAc(b1-3)Gal(b1-4)GlcNAc(b1-3)GalNAc
# Summary of the method: as §1
# [21] = molecular target: Neu5Ac(a2-6)GalNAc(b1-4)GlcNAc
# Summary of the method: as §1
# [22] = molecular target: Neu5Ac(a2-6)GlcNAc(b1-4)GlcNAc(b1-4)GlcNAc
# Summary of the method: as §1
# [23] = molecular target: Neu5Ac(a2-8)Neu5Ac(a2-3)Gal(b1-3)GalNAc(b1-4)[Neu5Ac(a2-3)]Gal(b1-4)Glc
# Summary of the method: as §1
# [24] = molecular target: Neu5Ac(a2-8)Neu5Ac(a2-3)Gal(b1-4)GlcNAc
# Summary of the method: as §1
# [25] = molecular target: Neu5Ac(a2-8)Neu5Ac(a2-3)[Gal(b1-3)GalNAc(b1-4)]Gal(b1-4)Glc
# Summary of the method: as §1
# [26] = molecular target: Neu5Ac9Ac(a2-3)Gal(b1-3)GlcNAc
# Summary of the method: as §1
# [27] = molecular target: Neu5Gc(a2-3)Gal(b1-4)Glc
# Summary of the method: as §1
binder,measurement,setting,value
B1,glycan array binding signal (z-score),[1],0.669
same,glycan array binding signal (z-score),[2],-0.461
same,glycan array binding signal (z-score),[3],3.03
same,glycan array binding signal (z-score),[4],2.54
same,glycan array binding signal (z-score),[5],2.9
same,glycan array binding signal (z-score),[6],-1.93
same,glycan array binding signal (z-score),[7],2.63
same,glycan array binding signal (z-score),[8],2.3
same,glycan array binding signal (z-score),[9],2.98
same,glycan array binding signal (z-score),[10],-0.332
same,glycan array binding signal (z-score),[11],1.21
same,glycan array binding signal (z-score),[12],-0.505
same,glycan array binding signal (z-score),[13],-0.12
same,glycan array binding signal (z-score),[14],-0.794
same,glycan array binding signal (z-score),[15],-0.411
same,glycan array binding signal (z-score),[16],0.993
same,glycan array binding signal (z-score),[17],2.88
same,glycan array binding signal (z-score),[18],3.58
same,glycan array binding signal (z-score),[19],2.6
same,glycan array binding signal (z-score),[20],-0.312
same,glycan array binding signal (z-score),[21],-0.182
same,glycan array binding signal (z-score),[22],2.47
same,glycan array binding signal (z-score),[23],2.81
same,glycan array binding signal (z-score),[24],-1.02
same,glycan array binding signal (z-score),[25],-1.03
same,glycan array binding signal (z-score),[26],-0.008
same,glycan array binding signal (z-score),[27],0.956
